Composite z-score and z-score data for 5 compounds are collected here from PubChem BioAssay.

Calls of active or inactive are those of the source.

For assay [1], the system named is PRMT1 (protein arginine N-methyltransferase 1). As to the kind of experiment: PRMT1 binders on small-molecule microarrays, primary screen, biochemical, small-molecule microarray, 635 nm fluorescence (AID 1088).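 Note: binding of Prmt1 protein to compounds spotted on small-molecule microarray slides.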 The settings on record: small-molecule microarray binding, higher = more signal.
Assay [2] in a line: yeast growth modulation, basal conditions, primary screen, YJM789 clinical isolate, OD600, 24 h (AID 1089).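 Note: growth of clinical yeast isolate S. cerevisiae YJM 789 seeded 1000 cells per well; test concentration not given here.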 The settings on record: S. cerevisiae YJM789 growth, higher = more signal, called active from +8 up or from −8 down.
Assay [3] in a line: fission yeast growth modulation, primary screen, strain 972, OD600, 24 h, no modulator (AID 1090).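 Note: basal condition with compound alone and no growth modifier present; test concentration not given here.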 The following applies: S. pombe 972 growth, higher = more signal, called active from +8 up or from −8 down.
The nature of assay [4]: S. cerevisiae growth modulation with rapamycin, primary screen, strain BY4716, OD600, 96 h (AID 1091). Note: test concentration not given here. The following applies: higher = more signal, called active from +8 up or from −8 down.
Assay [5] deals with Torsin-1A-interacting protein 2 (Homo sapiens) (UniProt Q8NFQ8). As to the kind of experiment: LULL1 binders on small-molecule microarray, primary screen, cell lysate, human LULL1 lysate, 635/667 nm fluorescence (AID 1092).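 Note: probe is lysate of COS7 cells overexpressing human LULL1; score merges per-feature 667 nm fluorescence with signal-to-noise.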 The settings on record: hLULL1 lysate binding, 635 nm fluorescence, higher = more signal.
The nature of assay [6]: E. coli growth modulation, two-sided OD650, primary screen, E. coli filamentation project, strain DRC41, 24 h (AID 1093).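 Note: MC1000 strain lacking acrAB efflux and sulA so SOS filamentation is blocked; test concentration not given here.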 The following applies: OD650, 24 h, higher = more signal, called active from +8 up or from −8 down.
The nature of assay [7]: small-molecule microarray binders of probe aLefty2, primary screen, biochemical, biotinylated probe, 635/667 nm fluorescence (AID 1094).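 Note: score merges spot fluorescence near 667 nm with spot signal-to-noise ratio.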 The following applies: higher = more signal.
Assay [8] relates to Noggin (protein binding on small-molecule microarray). As to the kind of experiment: Noggin binders on small-molecule microarray, primary screen, biochemical, 635/667 nm fluorescence (AID 1095).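 Note: score merges 667 nm feature fluorescence with signal to noise over triplicate slides.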 The settings on record: 635 nm fluorescence, higher = more signal.
Assay [9] deals with Neurogenic locus notch homolog protein 3 (Homo sapiens) (UniProt Q9UM47). As to the kind of experiment: NOTCH3 binders on small-molecule microarray, primary screen, biochemical, 635/667 nm fluorescence (AID 1096). The following applies: NOTCH3 binding, 635 nm fluorescence, higher = more signal.
The nature of assay [10]: small-molecule microarray binders of probe aEGFR, primary screen, biochemical, biotinylated probe, 635/667 nm fluorescence (AID 1097).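 Note: probe is a biotinylated anti-EGFR antibody binding compounds printed on slides; score combines fluorescence near 667 nm and signal to noise of each spot.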 The settings on record: higher = more signal.
Assay [11] relates to Plasmodium falciparum Sir2 (PF13_0152, Sir2A). As to the kind of experiment: pfSir2 binders on small-molecule microarrays, primary screen, biochemical, small-molecule microarray, 635 nm fluorescence (AID 1098).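 Note: score merges spot fluorescence intensity with its signal-to-noise ratio.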 The following applies: small-molecule microarray binding, fluorescence 635 nm; higher = more signal.
Assay [12] is described as follows: small-molecule microarray binders of probe aDKK1, primary screen, biochemical, biotinylated probe, 635/667 nm fluorescence (AID 1099).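 Note: score merges 667nm spot fluorescence with signal to noise across triplicate slides; reference of the scale not given here.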 The following applies: higher = more signal.
Assay [13] can be described thus: small-molecule microarray binders of probe aCHRDL2, primary screen, biochemical, biotinylated probe, 635/667 nm fluorescence (AID 1100). The following applies: higher = more signal.
Assay [14] is described as follows: splicing luciferase reporter signal modulators, primary screen, spliceosome inhibition project, cell-based, HEK293, splice +/- reporter (AID 1101).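 Note: HEK293 cells carrying a splicing-competent luciferase reporter gene; test concentration not given here.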 The settings on record: luminescence, 24 h, higher = more signal, called active from +8 up or from −8 down. A general note: In a reporter assay the amount or activity of a reporter protein is the signal.
The target of assay [15] is Fibroblast growth factor 10 (Homo sapiens) (UniProt O15520). As to the kind of experiment: FGF10 binders on small-molecule microarrays, primary screen, biochemical, small-molecule microarray, 635 nm fluorescence (AID 1102). The settings on record: FGF10 binding, fluorescence 635 nm, higher = more signal.
The subject of assay [16] is glycogen synthase kinase-3 (GSK3A per assay name; protocol says GSK3B). As to the kind of experiment: GSK3 binders on small-molecule microarrays, primary screen, biochemical, small-molecule microarray, 635 nm fluorescence, GSK3A (AID 1103). Note: the record names both GSK3A and GSK3B. The settings on record: small-molecule microarray binding, fluorescence 635 nm; higher = more signal.
In assay [17] the target is Epidermal growth factor receptor (Homo sapiens) (UniProt P00533). As to the kind of experiment: EGFR binders on small-molecule microarrays, primary screen, biochemical, small-molecule microarray, 635 nm fluorescence (AID 1104).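 Note: score merges 667 nm emission intensity with spot signal to noise over triplicate slides.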 The following applies: EGFR binding, higher = more signal.
For assay [18], the target named is Follistatin-related protein 3 (Homo sapiens) (UniProt O95633). As to the kind of experiment: FSTL3 binders on small-molecule microarrays, primary screen, biochemical, small-molecule microarray, 635 nm fluorescence (AID 1105).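 Note: score merges emission near 667 nm and signal to noise per printed spot across three slides.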 The settings on record: FSTL3 binding, higher = more signal.
The target in assay [19] is Dickkopf-related protein 1 (Homo sapiens) (UniProt O94907). As to the kind of experiment: DKK1 binders on small-molecule microarrays, primary screen, biochemical, small-molecule microarray, 635 nm fluorescence scan (AID 1106).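 Note: score merges emission near 667 nm with signal to noise over three replicate slides.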 The settings on record: DKK1 binding, higher = more signal.
Assay [20] concerns Inhibin beta A chain (activin A). As to the kind of experiment: INHBA (activin A) binders on microarrays, primary screen, biochemical, small-molecule microarray, 635 nm fluorescence scan (AID 1107).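 Note: mouse activin A protein probed at 4.33 µg/mL on printed slides; score merges bound-protein fluorescence near 667 nm with spot signal-to-noise.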 The following applies: small-molecule microarray binding, higher = more signal.

Epidermal growth factor receptor (Homo sapiens), sequence (P00533 whole entry, looked up): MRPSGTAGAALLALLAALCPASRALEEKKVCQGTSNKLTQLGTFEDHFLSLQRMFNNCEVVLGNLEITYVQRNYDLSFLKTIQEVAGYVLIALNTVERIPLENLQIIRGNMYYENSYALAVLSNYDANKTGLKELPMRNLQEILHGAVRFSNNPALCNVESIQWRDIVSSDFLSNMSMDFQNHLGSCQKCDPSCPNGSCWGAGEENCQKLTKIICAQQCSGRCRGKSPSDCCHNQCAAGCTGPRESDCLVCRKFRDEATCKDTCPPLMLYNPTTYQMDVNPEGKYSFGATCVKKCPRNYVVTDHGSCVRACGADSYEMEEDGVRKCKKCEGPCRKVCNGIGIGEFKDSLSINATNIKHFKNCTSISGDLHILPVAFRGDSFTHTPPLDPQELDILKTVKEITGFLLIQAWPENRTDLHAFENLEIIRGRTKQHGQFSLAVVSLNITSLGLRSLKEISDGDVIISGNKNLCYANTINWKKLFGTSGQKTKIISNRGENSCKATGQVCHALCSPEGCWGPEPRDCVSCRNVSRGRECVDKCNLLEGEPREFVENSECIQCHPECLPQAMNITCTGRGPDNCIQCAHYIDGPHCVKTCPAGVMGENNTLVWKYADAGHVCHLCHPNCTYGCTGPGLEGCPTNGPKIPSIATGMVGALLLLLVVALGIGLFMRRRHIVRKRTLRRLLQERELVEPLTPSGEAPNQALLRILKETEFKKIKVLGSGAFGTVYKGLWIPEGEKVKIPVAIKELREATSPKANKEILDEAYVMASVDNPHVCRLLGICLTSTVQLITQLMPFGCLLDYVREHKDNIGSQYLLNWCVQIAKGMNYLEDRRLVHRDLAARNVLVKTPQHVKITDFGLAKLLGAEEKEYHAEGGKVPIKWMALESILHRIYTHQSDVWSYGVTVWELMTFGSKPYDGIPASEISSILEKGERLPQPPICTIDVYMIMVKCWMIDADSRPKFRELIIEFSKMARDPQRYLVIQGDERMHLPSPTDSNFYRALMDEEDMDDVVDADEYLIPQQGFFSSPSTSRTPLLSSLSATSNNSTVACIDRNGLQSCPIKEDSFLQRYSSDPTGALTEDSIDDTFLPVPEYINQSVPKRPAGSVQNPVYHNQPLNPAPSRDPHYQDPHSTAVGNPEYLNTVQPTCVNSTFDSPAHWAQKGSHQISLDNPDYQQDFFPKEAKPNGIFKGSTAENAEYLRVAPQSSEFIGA
Follistatin-related protein 3 (Homo sapiens), sequence (O95633 whole entry, looked up): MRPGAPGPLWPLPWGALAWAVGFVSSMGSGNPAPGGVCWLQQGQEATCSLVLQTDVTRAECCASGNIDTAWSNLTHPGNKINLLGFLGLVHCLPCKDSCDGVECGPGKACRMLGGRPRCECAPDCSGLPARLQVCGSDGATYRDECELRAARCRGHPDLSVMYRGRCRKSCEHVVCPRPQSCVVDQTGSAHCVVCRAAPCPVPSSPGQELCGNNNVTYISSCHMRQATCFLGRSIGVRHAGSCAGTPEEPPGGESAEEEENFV
Dickkopf-related protein 1 (Homo sapiens), sequence (O94907 whole entry, looked up): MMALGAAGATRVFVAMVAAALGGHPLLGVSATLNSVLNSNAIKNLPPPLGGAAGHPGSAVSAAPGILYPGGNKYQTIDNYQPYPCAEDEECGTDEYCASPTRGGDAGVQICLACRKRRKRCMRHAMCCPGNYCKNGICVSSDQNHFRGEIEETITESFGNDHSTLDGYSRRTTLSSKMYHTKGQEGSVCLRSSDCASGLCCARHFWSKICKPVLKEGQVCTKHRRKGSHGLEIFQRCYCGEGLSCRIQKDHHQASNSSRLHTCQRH
Fibroblast growth factor 10 (Homo sapiens), sequence (O15520 whole entry, looked up): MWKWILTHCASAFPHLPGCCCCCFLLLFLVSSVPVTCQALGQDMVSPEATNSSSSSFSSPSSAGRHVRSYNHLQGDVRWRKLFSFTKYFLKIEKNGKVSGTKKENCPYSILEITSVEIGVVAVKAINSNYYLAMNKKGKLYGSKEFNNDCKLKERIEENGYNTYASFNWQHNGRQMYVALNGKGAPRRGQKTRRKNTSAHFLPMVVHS
Neurogenic locus notch homolog protein 3 (Homo sapiens), sequence (Q9UM47 whole entry, looked up): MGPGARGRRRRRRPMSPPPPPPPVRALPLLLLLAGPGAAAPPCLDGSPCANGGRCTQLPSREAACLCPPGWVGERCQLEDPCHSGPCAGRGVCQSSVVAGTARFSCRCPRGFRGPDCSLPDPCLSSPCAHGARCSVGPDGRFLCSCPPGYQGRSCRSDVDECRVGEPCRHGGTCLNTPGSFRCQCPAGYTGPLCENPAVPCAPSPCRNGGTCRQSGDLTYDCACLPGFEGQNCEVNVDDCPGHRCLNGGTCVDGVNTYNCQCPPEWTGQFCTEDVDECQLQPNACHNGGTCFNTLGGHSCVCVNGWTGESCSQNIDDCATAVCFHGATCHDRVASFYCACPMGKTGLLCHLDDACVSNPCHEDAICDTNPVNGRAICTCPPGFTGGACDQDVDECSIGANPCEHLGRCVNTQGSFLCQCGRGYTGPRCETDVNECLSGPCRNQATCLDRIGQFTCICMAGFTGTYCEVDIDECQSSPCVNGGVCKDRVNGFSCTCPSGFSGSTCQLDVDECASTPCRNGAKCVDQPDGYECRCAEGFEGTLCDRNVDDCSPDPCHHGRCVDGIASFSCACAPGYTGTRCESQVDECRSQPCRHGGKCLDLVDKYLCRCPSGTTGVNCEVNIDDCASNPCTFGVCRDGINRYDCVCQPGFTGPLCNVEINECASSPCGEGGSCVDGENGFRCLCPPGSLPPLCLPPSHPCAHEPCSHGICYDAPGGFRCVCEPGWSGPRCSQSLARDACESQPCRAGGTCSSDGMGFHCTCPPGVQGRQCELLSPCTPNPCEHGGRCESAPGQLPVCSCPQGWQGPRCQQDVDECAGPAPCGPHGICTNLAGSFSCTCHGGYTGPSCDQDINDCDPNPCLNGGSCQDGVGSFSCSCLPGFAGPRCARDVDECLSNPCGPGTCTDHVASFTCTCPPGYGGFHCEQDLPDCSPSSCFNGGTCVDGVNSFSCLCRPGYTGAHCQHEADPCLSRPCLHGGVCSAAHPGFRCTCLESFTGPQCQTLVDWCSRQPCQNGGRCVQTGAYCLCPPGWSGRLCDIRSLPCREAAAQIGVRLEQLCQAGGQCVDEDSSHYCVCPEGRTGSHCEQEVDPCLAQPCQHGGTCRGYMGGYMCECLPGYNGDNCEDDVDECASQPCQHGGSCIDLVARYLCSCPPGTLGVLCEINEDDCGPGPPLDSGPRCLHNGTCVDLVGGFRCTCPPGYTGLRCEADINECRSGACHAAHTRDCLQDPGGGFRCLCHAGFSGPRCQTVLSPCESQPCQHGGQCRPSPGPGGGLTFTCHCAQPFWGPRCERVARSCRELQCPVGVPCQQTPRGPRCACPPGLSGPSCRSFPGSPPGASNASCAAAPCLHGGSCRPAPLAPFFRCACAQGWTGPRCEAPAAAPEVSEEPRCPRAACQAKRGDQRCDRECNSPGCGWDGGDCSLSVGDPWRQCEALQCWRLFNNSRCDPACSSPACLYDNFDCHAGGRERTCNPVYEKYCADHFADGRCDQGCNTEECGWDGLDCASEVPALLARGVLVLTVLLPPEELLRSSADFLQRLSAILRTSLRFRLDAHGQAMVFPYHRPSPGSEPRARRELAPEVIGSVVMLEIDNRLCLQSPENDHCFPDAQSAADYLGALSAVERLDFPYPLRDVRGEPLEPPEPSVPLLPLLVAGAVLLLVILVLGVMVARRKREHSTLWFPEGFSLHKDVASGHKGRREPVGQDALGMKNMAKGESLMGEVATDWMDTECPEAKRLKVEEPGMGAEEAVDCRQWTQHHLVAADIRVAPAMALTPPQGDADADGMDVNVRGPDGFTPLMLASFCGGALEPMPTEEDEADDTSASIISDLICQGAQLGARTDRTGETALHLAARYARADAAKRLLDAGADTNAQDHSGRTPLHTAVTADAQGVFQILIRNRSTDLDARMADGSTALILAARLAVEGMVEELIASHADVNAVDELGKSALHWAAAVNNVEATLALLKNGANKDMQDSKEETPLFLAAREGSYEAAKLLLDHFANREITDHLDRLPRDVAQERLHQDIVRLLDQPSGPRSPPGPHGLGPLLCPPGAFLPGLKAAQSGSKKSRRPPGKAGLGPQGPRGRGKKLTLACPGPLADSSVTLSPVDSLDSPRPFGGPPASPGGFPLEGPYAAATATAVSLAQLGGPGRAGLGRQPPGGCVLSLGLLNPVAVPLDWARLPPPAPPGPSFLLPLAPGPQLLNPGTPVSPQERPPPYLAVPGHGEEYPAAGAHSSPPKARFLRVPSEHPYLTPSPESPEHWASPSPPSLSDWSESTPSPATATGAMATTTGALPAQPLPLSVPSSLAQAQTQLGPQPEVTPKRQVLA
Torsin-1A-interacting protein 2 (Homo sapiens), sequence (Q8NFQ8 whole entry, looked up): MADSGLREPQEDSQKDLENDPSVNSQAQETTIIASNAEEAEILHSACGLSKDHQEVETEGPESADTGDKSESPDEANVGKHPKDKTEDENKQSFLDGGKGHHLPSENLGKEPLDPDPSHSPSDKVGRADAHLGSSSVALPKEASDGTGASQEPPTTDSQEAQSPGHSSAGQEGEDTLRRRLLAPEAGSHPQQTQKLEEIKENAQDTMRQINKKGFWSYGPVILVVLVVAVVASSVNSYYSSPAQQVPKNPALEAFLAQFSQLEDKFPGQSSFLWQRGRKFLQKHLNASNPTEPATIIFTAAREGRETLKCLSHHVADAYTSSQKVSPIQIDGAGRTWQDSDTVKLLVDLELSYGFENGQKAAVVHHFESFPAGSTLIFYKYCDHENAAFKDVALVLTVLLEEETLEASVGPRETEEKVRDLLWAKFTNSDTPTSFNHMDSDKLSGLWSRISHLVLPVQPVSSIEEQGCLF

With `CC(C)=CCCC(C)=CCON=C1C[C@@H](O)[C@@H](O)[C@@H]2[C@@H]3C(=O)N(C[C@@H]4CCCO4)C(=O)[C@@H]3CC[C@@H]12`, the composite z-score is 1.54 in [1]; 2.34 in assay [5]; -0.133 in assay [7]; 1.3 in assay [8]; 1.01 in [9]; -0.0556 in assay [10]. Further, the composite z-score in assay [11] is 0.998; in assay [12], -0.364; in [13], -0.753; in assay [15] it was 1.33; in assay [16], 1.29; in assay [17] it was 1.15. The values for the composite z-score in assay [18], in [19] and in assay [20] were 1.37, 1.37 and 1.52, respectively. Moreover, the z-score was -0.224 (inactive) in [2]; 0.574 (inactive) in assay [3]; -0.618 (inactive) in assay [4]; 0.325 (inactive) in [6]; 0.363 (inactive) in assay [14].

With `C=CCC(OC(C)=O)[C@@H]1[C@@H](N(Cc2cc3ccccc3o2)C(=O)Cc2ccc(F)cc2)c2cc(OCCCO)ccc2N1C(=O)Cc1ccc(OC)cc1` (stereo not given in full), the composite z-score was -1.46 in [1]; -0.362 in assay [5]; -0.198 in [7]; -0.0439 in [8]; -1.37 in assay [9]; -0.131 in [10]. Besides, the composite z-score in assay [11] was -0.144; in assay [12] it was -0.361; in assay [13], 0.102; in assay [15], 0.0509; in [16], -1.17; in assay [17], -0.239. Besides, the figures for the composite z-score in assay [18], in [19] and in assay [20] were -0.0882, -0.191 and 0.772, respectively. Further, the z-score in assay [2] is -1.54 (inactive); in assay [3], -0.644 (inactive); in assay [4], -0.624 (inactive); in assay [6], -0.824 (inactive); in assay [14] it was -0.844 (inactive).

`Cc1ccc(S(=O)(=O)N[C@@H]2COC(=O)[C@H](C)COC(=O)CC=C[C@H]2C)cc1`: the composite z-score in assay [1] was -0.365; in [5] it was -0.366; in assay [7], -0.18; in assay [8], 0.984; in [9] it was 0.566; in assay [10] it was -0.215. Also, the composite z-score was -0.0259 in assay [11]; -0.291 in [12]; -0.589 in [13]; 0.66 in [15]; 0.771 in assay [16]; 0.751 in [17]. Moreover, the composite z-score came to 1.41 in [18], 1.8 in assay [19] and 1.16 in [20]. The z-score in [2] is 1.4 (inactive); in assay [3], 1.05 (inactive); in [4], 1.2 (inactive); in assay [6], -0.234 (inactive); in [14], 0.159 (inactive).

For the compound `O=C1[C@H]2[C@H]3[C@H](O)[C@H](O)CC(=NO[C@@H]4O[C@H](CO)[C@@H](O)[C@H](O)[C@H]4O)[C@@H]3CC[C@H]2C(=O)N1Cc1ccccc1`, the composite z-score in [1] is 0.346; in assay [5] it was 0.218; in [7], -0.103; in [8], 0.574; in assay [9] it was 0.433; in [10], 0.0673. Moreover, the composite z-score in assay [11] was 0.133; in assay [12], -0.195; in assay [13], -0.269; in [15], 0.503; in assay [16], -0.817; in assay [17] it was 0.331. Further, the composite z-score in assay [18] is -0.0746; in assay [19], -0.0034; in assay [20] it was -1.43. Further, the z-score in assay [2] is -0.3 (inactive); in assay [3], -0.13 (inactive); in assay [4], -0.556 (inactive); in [6], 0.0628 (inactive); in assay [14] it was -0.847 (inactive).

Take `C[N+](C)(C)CCCCCCNC(=O)[C@@H]1C[C@@H]2C(=O)N3CCC[C@H]3C(=O)N2[C@@H]1c1cccc(OCCO)c1`: the composite z-score in assay [1] was 1.44; in assay [5] it was 3.14; in assay [7], -0.0898; in assay [8] it was 1.88; in [9], 0.245; in [10], -0.0967. Also, the composite z-score in [11] is 1.26; in assay [12], -0.303; in [13], 0.824; in assay [15], -0.0327; in assay [16] it was 0.586; in assay [17], 0.36. The composite z-score in [18] was determined as 0.476; in [19] it was 0.808; in [20] it was 1.03. The z-score is -1.6 (inactive) in assay [2]; -0.0376 (inactive) in [3]; -1.06 (inactive) in assay [4]; 0.784 (inactive) in assay [6]; -0.739 (inactive) in [14].
